In ChEMBL document CHEMBL3988442, “University of Dundee, Small-Polar-MMV Screening Library” (2021):

Target: T1, Methionyl-tRNA synthetase, putative (Leishmania donovani (strain BPK282A1)) (UniProt E9BF75)
T1 sequence (whole entry): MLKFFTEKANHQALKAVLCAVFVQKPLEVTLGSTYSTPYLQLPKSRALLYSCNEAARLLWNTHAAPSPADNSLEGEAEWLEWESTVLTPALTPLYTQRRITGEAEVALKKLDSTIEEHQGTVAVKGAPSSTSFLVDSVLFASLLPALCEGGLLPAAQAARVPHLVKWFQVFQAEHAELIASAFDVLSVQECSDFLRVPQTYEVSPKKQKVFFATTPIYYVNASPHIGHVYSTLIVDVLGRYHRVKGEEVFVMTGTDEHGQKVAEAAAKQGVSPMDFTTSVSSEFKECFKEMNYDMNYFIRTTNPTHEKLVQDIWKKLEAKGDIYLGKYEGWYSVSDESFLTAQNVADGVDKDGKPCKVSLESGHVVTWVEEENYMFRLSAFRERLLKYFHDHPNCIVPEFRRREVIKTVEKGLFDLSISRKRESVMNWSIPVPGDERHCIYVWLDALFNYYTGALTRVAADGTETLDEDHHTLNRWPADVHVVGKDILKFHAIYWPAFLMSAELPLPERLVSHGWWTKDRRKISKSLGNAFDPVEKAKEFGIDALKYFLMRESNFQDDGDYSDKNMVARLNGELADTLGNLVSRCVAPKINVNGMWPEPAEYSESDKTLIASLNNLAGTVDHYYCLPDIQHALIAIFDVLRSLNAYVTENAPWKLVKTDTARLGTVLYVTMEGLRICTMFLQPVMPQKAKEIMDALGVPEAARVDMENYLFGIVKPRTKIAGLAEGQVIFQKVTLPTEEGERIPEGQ
Test: Leishmania donovani Methionine tRNA synthetase (LdMetRS):v7. Dose response assay
Format: functional
Design: conc 80 nM, time 150 minutes

CC(C)C[C@H](N)COc1ccc(-c2ccccc2)c(F)c1
PXC50 (MAX_EFFECT 23.6673774): < 4 | PXC50 (MAX_EFFECT 25.46583851): < 4

CC(=O)NCCNc1nc(-c2cccnc2)nc2sc(C)c(C)c12
PXC50 (MAX_EFFECT 9.574468085): < 4 | PXC50 (MAX_EFFECT 10.3626943): < 4

CCOC(=O)N1CCN(c2nc(C)nc3scc(-c4cccs4)c23)CC1
PXC50 (MAX_EFFECT 28.24427481): < 4 | PXC50 (MAX_EFFECT 28.46347607): < 4

Cn1ncc2c(NCCO)nc(NCCO)nc21
PXC50 (MAX_EFFECT 3.795066414): < 4

Cc1nc(N(C)CC(=O)NC2CC2)c2c3c(sc2n1)CCC3
PXC50 (MAX_EFFECT 3.703703704): < 4 | PXC50 (MAX_EFFECT 5.866666667): < 4

COCCN(CC1CC1)c1nc(CCN)nc2sc(C)c(C)c12
PXC50 (MAX_EFFECT 32.65306122): < 4 | PXC50 (MAX_EFFECT 36.11111111): < 4

Cc1nc(N[C@@H](Cc2ccccc2)C(=O)O)c2c3c(sc2n1)CCCC3
PXC50 (MAX_EFFECT 23.48484848): < 4 | PXC50 (MAX_EFFECT 27.55102041): < 4

FC(F)(F)CCNCc1cc(Cl)cc(Cl)c1
PXC50 (MAX_EFFECT 11.28107075): < 2.7

COC(=O)c1ccc(OC)c(NC(=O)N2CCCc3ccccc32)c1
PXC50 (MAX_EFFECT 6.79245283): < 4

CCNc1nc(CC)nc2sc(CC)cc12
PXC50 (MAX_EFFECT 7.537688442): < 4 | PXC50 (MAX_EFFECT 11.05651106): < 4

N[C@H](COc1cccc(F)c1Oc1ccc(Cl)cc1)Cc1ccccc1
PXC50 (BOTTOM 1.014480123, HILLSLOPE 1.236846962, MAX_EFFECT 63.97515528, TOP 100.0): 4.22 | PXC50 (BOTTOM 4.768215501, HILLSLOPE 2.241755438, MAX_EFFECT 75.26652452, TOP 100.0): 4.22

CCOC(=O)N1CCN(c2nc(C)nc3sc4c(c23)CCCC4)CC1
PXC50 (MAX_EFFECT 14.58333333): < 4 | PXC50 (MAX_EFFECT 16.22807018): < 4

CN(C)CCNC(=O)c1ccc2ccc(N3CCN(S(C)(=O)=O)CC3)n2c1
PXC50 (BOTTOM 0.033, HILLSLOPE 2.605738827, MAX_EFFECT 55.98086124, TOP 56.52145989): 4.84 | PXC50 (BOTTOM -2.072944034, HILLSLOPE 2.61914663, MAX_EFFECT 60.32906764, TOP 62.06864911): 4.75

Cc1nc(N2CCC3(CC2)OCCO3)c2c(-c3cccs3)csc2n1
PXC50 (MAX_EFFECT 10.43256997): < 4 | PXC50 (MAX_EFFECT 13.35012594): < 4

Nc1nc(CSc2ccccn2)nc2sc3c(c12)CCCC3
PXC50 (MAX_EFFECT 37.33333333): < 4 | PXC50 (MAX_EFFECT 37.56613757): < 4

O=C(c1cnccn1)N1CCC(F)(F)C2(CCN(c3ccccn3)C2)C1 (configuration not stated)
PXC50 (MAX_EFFECT 7.962962963): < 4 | PXC50 (MAX_EFFECT 7.981220657): < 4

C[C@@H](CO)Nc1ccnc(Nc2ccc(F)c(F)c2)n1
PXC50 (MAX_EFFECT 40.46242775): < 4

CS(=O)(=O)N1CCN(c2ccc3ccc(C(=O)NCCc4ccccc4)cn23)CC1
PXC50 (BOTTOM 2.353808238, HILLSLOPE 2.745183605, MAX_EFFECT 51.67464115, TOP 50.17202443): 5.02 | PXC50 (BOTTOM 6.057044372, HILLSLOPE 2.135645997, MAX_EFFECT 57.03839122, TOP 56.72145826): 4.82

CS(=O)(=O)N1CCN(c2ccc3ccc(C(=O)N4CCCC4)cn23)CC1
PXC50 (BOTTOM 0.156945579, HILLSLOPE 1.857683392, MAX_EFFECT 58.30188679, TOP 61.51792395): 4.86 | PXC50 (BOTTOM 4.583304472, HILLSLOPE 3.359740299, MAX_EFFECT 56.16438356, TOP 53.05051886): 4.95

FC1(F)CCN(Cc2ccncc2)CC12CCN(c1cnccn1)C2 (configuration not stated)
PXC50 (MAX_EFFECT 2.721088435): < 4 | PXC50 (MAX_EFFECT 15.70093458): < 4

Cn1ncc2c(NC3CCCC(O)C3)nc(Nc3ccc(F)c(F)c3)nc21 (configuration not stated)
PXC50 (BOTTOM 4.828241924, HILLSLOPE 1.003842691, MAX_EFFECT 77.73584906, TOP 90.35664451): 4.76

Cn1ncc2c(NCCO)nc(NCCCO)nc21
PXC50 (MAX_EFFECT 7.543520309): < 4

COc1ccccc1NC(=O)NC1CCCCC1
PXC50 (MAX_EFFECT 21.47001934): < 4

CS(=O)(=O)N1CCN(c2ccc3ccc(C(=O)NCC(=O)N4CCOCC4)cn23)CC1
PXC50 (BOTTOM 0.290613171, HILLSLOPE 1.637678219, MAX_EFFECT 51.19617225, TOP 53.26483222): 4.83 | PXC50 (BOTTOM 5.655540606, HILLSLOPE 2.540340494, MAX_EFFECT 56.3071298, TOP 55.42961413): 4.8

CCOC(=O)c1sc2nc(CN3CCCCC3)nc(NC3CC3)c2c1C
PXC50 (MAX_EFFECT 16.58291457): < 4 | PXC50 (MAX_EFFECT 18.42751843): < 4

Cc1nc(NCCS(N)(=O)=O)c2c(-c3ccccc3)csc2n1
PXC50 (MAX_EFFECT 6.870229008): < 4 | PXC50 (MAX_EFFECT 12.34256927): < 4

CN(C(=O)c1ccc2ccc(N3CCN(S(C)(=O)=O)CC3)n2c1)C1CCCC1
PXC50 (BOTTOM 0.289643944, HILLSLOPE 2.293493597, MAX_EFFECT 58.37320574, TOP 59.73308371): 5.01 | PXC50 (BOTTOM 8.176661161, HILLSLOPE 2.054643886, MAX_EFFECT 62.15722121, TOP 64.55497205): 4.82

FC1(F)CCN(Cc2ccccn2)CC12CCN(c1cnccn1)C2 (configuration not stated)
PXC50 (MAX_EFFECT 7.476635514): < 4 | PXC50 (MAX_EFFECT 8.163265306): < 4

Cc1sc2nc(-c3cccs3)nc(N3CCNC(=O)C3)c2c1C
PXC50 (MAX_EFFECT 4.8): < 4 | PXC50 (MAX_EFFECT 8.994708995): < 4

Clc1cc(Cl)cc(CNCc2c[nH]cn2)c1
PXC50 (MAX_EFFECT 24.66539197): < 2.7

Cc1sc2nc(C(F)(F)F)nc(N3CCN(C)CC3)c2c1C
PXC50 (MAX_EFFECT 6.788511749): < 4 | PXC50 (MAX_EFFECT 7.049608355): < 4

Cn1ncc2c(N3CCCCC3)nc(Nc3ccccc3)nc21
PXC50 (MAX_EFFECT 27.40740741): < 4

COCCNC(=O)c1ccc2ccc(N3CCN(S(C)(=O)=O)CC3)n2c1
PXC50 (BOTTOM 1.198316498, HILLSLOPE 2.008751015, MAX_EFFECT 51.91956124, TOP 53.93938429): 4.75 | PXC50 (MAX_EFFECT 47.36842105): < 4
